# Bioassay records from PubChem.
# Only a selection was taken, and hits are over-represented in it overall.
# miR122 inh: miR-122 suppressors via Renilla sensor increase, primary screen, cell-based, Huh7 psiCHECK-miR122, Renilla luciferase, single point. 48 h. activation, % at 12.5 µM. 340,000 tested, 0.14% active. AID 623901, 2012;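 active means mean activation of 30% or more, with every replicate also reaching 30%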;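 further: higher luciferase signal means stronger suppression of miR-122 activity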
# Hits are given with their value; - = inactive.
SMILES,miR122 inh
C[C@@H]1CN([C@@H](C)CO)S(=O)(=O)c2ccc(Br)cc2O[C@H]1CN(C)S(C)(=O)=O,-
CN1C(=O)c2cc(NC(=O)c3ccc(C(F)(F)F)cc3)ccc2OC[C@@H]2O[C@@H](CC(=O)NC3Cc4ccccc4C3)CC[C@@H]21,55
C[C@@H]1CN([C@H](C)CO)C(=O)c2cc(-c3ccc(F)cc3)cnc2O[C@@H]1CN(C)Cc1ccccn1,-
COCC#Cc1cnc2c(c1)C(=O)N([C@H](C)CO)C[C@H](C)[C@@H](CN(C)C(=O)C1CCOCC1)O2,-
Cc1ccc(N(CC(=O)NCc2cccs2)S(=O)(=O)c2cccs2)cc1,-
COc1cccc(S(=O)(=O)N(C)C[C@@H]2Oc3ncc(C#CCC(C)C)cc3C(=O)N([C@H](C)CO)C[C@H]2C)c1,-
C[C@@H]1CN([C@H](C)CO)C(=O)c2cc(C#CC3CCCC3)cnc2O[C@H]1CN(C)C(=O)C1CCC1,-
CSc1cccc(NS(=O)(=O)c2cc(Br)cnc2N)c1,-
CC(C)(CNC(=S)NCCc1ccccc1)CNC(=S)NCCc1ccccc1,-
O=[N+]([O-])c1ccc(N/N=C/c2ccc[nH]2)cc1,44.8
CCCC#Cc1ccc2c(c1)O[C@H](CN(C)C(=O)c1ccncc1)[C@H](C)CN([C@@H](C)CO)S2(=O)=O,31
CC(C)C(=O)Nc1ccc2c(c1)C(=O)N(C)[C@H]1CC[C@@H](CC(=O)NCC3CC3)O[C@@H]1CO2,-
C[C@H]1CN([C@@H](C)CO)C(=O)c2cc(-c3ccc(F)cc3)cnc2O[C@@H]1CN(C)Cc1cccnc1,-
COc1ccc(NC(=O)N2CCCCN3[C@H](CO)[C@H](c4ccc(C#CCC(C)C)cc4)[C@H]3C2)cc1,33.7
CN1C(=O)c2cc(NC(=O)C3CC3)ccc2OC[C@H]2O[C@H](CC(=O)NCc3cccc(F)c3)CC[C@H]21,-
C[C@H](CO)N1C[C@H](C)[C@@H](CN(C)C(=O)C2CCCCC2)Oc2cc(C#Cc3ccncc3)ccc2S1(=O)=O,-
COCC(=O)Nc1ccc2c(c1)C(=O)N(C)[C@H]1CC[C@@H](CC(=O)O)O[C@H]1CO2,-
Cc1ccccc1-c1ccc([C@@H]2[C@@H](CO)N3CCCCN(C(=O)Nc4ccc(F)cc4)C[C@@H]23)cc1,30.8
C[C@@H]1CN([C@@H](C)CO)S(=O)(=O)c2ccc(C#Cc3ccccn3)cc2O[C@H]1CN(C)Cc1cccc(F)c1,-
CCNC(=O)Nc1ccc2c(c1)C(=O)N(C)[C@H]1CC[C@H](CC(=O)NCCN3CCCC3)O[C@@H]1CO2,37
C[C@@H]1CN([C@@H](C)CO)C(=O)c2cccc(NS(=O)(=O)c3ccc(F)cc3)c2O[C@@H]1CN(C)Cc1ccc(C(=O)Nc2ccccc2N)cc1,-
COc1ccc(NC(=O)COC(=O)CCCc2c[nH]c3ccccc23)cc1,36
CC(C)C#Cc1ccc2c(c1)O[C@H](CN(C)Cc1ccccn1)[C@@H](C)CN([C@H](C)CO)S2(=O)=O,-
Cc1ccc(S(=O)(=O)NCCC(C)C)cc1[N+](=O)[O-],-
C[C@@H]1CN([C@H](C)CO)S(=O)(=O)c2ccc(-c3cncnc3)cc2O[C@H]1CN(C)Cc1cncnc1,-
SMILES,miR122 inh
CO[C@H]1CN(C)C(=O)c2ccc(NC(=O)Nc3ccccc3)cc2OC[C@H](C)N(C(C)=O)C[C@H]1C,-
COc1ccc(-c2cc(C(=O)N(C)Cc3ccccc3F)c3ccccc3n2)cc1OC,-
COc1ccc(NC(=O)CN(C)C(=O)/C=C/c2ccc(OCc3ccccc3)cc2)cc1,43
C[C@@H]1CN([C@@H](C)CO)C(=O)c2cc(-c3ccc(F)cc3)cnc2O[C@H]1CN(C)Cc1ccccn1,-
CCCC#Cc1cnc2c(c1)C(=O)N([C@@H](C)CO)C[C@@H](C)[C@H](CN(C)C(=O)Cc1ccccc1)O2,-
C[C@@H]1CN([C@H](C)CO)S(=O)(=O)c2ccc(C#Cc3ccncc3)cc2O[C@@H]1CN(C)C(=O)c1ccncc1,-
Cc1ccc(S(=O)(=O)N(C)C[C@H]2Oc3ncc(C#CCC(C)C)cc3C(=O)N([C@@H](C)CO)C[C@@H]2C)cc1,-
COCC(=O)Nc1ccc2c(c1)C(=O)N(C)C[C@H](OC)[C@H](C)CN(C(=O)COC)[C@H](C)CO2,-
CCc1cccc(CC)c1NC(=O)COC(=O)C1(c2ccc(Cl)cc2)CCCC1,-
CCCC#Cc1ccc2c(c1)O[C@H](CN(C)S(C)(=O)=O)[C@@H](C)CN([C@H](C)CO)S2(=O)=O,-
CCCNC(=O)N(C)C[C@H]1Oc2cc(Br)ccc2S(=O)(=O)N([C@@H](C)CO)C[C@@H]1C,-
COCC(=O)N(C)C[C@@H]1Oc2cc(Br)ccc2S(=O)(=O)N([C@H](C)CO)C[C@@H]1C,-
C[C@@H]1CN([C@@H](C)CO)C(=O)c2cc(-c3ccccc3)cnc2O[C@H]1CN(C)C(=O)c1cccnc1,-
